About 7,900 targets were measured; listed, in parts, are those with a hit and a random draw of the rest. About 0.6% of all pairs of compound and target were hits.
How the values were obtained:
Assay in all cases: log2 fold change, soluble protein after heating vs DMSO (PISA); higher = thermal stabilisation; K562 cells, 10 uM, 30 min; active = over 0.2 and 3.5 SD of the protein, either way, in both replicates (recomputed)
[1] = compound: CC1=C(C=C(C=C1)NC(=O)C2=CC(=CC=C2)C(C)(C)C#N)NC3=CC4=C(C=C3)N=CN(C4=O)C
In short: (§1)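 Values are thermal stability changes relative to control samples and are taken from duplicates. They are stated as log2 fold changes. Before quantification by TMTpro 16plex LC-MS/MS with equalised channel sums, K562 cells at 2×10^6 cells/mL were treated with 10 μM compound for 30 min, heated in aliquots for 3 min across 48°C-58°C, pooled, extracted in PBS with 0.5% NP-40 at 4°C, and centrifuged at 21,000xg for 90 min to give the soluble supernatant.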

[2] = compound: CC1=C(C=C(C=C1)NC(=O)C2=CC(=CC=C2)N(C)C)NC(=O)C3=CC=C(C=C3)O
In short: as §1

vemurafenib = compound: CCCS(=O)(=O)Nc1ccc(F)c(C(=O)c2c[nH]c3ncc(-c4ccc(Cl)cc4)cc23)c1F [vemurafenib]
In short: as §1

[3] = compound: CCCc1cc(C)[nH]c(=O)c1CNC(=O)c1cc(-c2ccnc(N3CCN(C)CC3)c2)cc2c1cnn2C(C)C
In short: as §1

givinostat = compound: CCN(CC)Cc1ccc2cc(COC(=O)Nc3ccc(C(=O)NO)cc3)ccc2c1 [givinostat]
In short: as §1

barasertib = compound: CCN(CCCOc1ccc2c(Nc3cc(CC(=O)Nc4cccc(F)c4)[nH]n3)ncnc2c1)CCOP(=O)(O)O [barasertib]
In short: as §1

[4] = compound: CC[C@@H]1C(=O)N(C)c2cnc(Nc3ccc(C(=O)NC4CCN(C)CC4)cc3OC)nc2N1C1CCCC1
In short: as §1

[5] = compound: CC[C@H](C)N1C=C(C2=C(C=C(C=C21)C3=CN=C(C=C3)N4CCNCC4)C(=O)NCC5=C(C=C(NC5=O)C)C)C
In short: as §1

[6] = compound: CCn1c(C(=O)N(C2CC2)C2CC2)cc2c3c(ncn3C)c(Nc3cc(C)n(C)n3)nc21
In short: as §1

[7] = compound: CCn1cc(-c2ccnc3[nH]c(-c4cccc(CN(C)C)c4)cc23)c(-c2ccc(NC(=O)N(C)C)cc2)n1
In short: as §1

[8] = compound: CN(C)CC(=O)Nc1ccc2[nH]c(=O)c3ccccc3c2c1
In short: as §1

rosiglitazone = compound: CN(CCOC1=CC=C(C=C1)C[C@H]2C(=O)NC(=O)S2)C3=CC=CC=N3 (racemic) [rosiglitazone]
In short: as §1

[9] = compound: CN1C2=C(C3=C1C(=O)N(N=C3)CC4=CC(=CC=C4)N)SC(=C2)S(=O)C
In short: as §1

[10] = compound: CN1CCC(CNc2ccc3ncc(-c4cccc(OC(F)(F)F)c4)n3n2)CC1
In short: as §1

[11] = compound: CC1=CC=C(C=C1)SC2=C3C=C(SC3=CN=C2)C(=O)N
In short: as §1

[12] = compound: CC1=NC(=CC=C1)C2=C(N=C(N2)C(C)(C)C)C3=CC4=NC=CN=C4C=C3
In short: as §1

Nexturastat A = compound: CCCCN(Cc1ccc(C(=O)NO)cc1)C(=O)Nc1ccccc1 [Nexturastat A]
In short: as §1

[13] = compound: CCCS(=O)(=O)Nc1ccc(F)c(C(=O)c2c[nH]c3ncc(Cl)cc23)c1F
In short: as §1

volasertib = compound: CC[C@@H]1C(=O)N(C)c2cnc(Nc3ccc(C(=O)N[C@H]4CC[C@H](N5CCN(CC6CC6)CC5)CC4)cc3OC)nc2N1C(C)C [volasertib]
In short: as §1

epoxomicin = compound: CC[C@H](C)[C@@H](C(=O)N[C@@H]([C@@H](C)O)C(=O)N[C@@H](CC(C)C)C(=O)[C@]1(CO1)C)NC(=O)[C@H]([C@@H](C)CC)N(C)C(=O)C [epoxomicin]
In short: as §1

Measured: log2 fold change

CCNDBP1 (UniProt O95273)
inactive: [1] -0.104 | [2] 0.027 | vemurafenib -0.074 | [3] -0.091 | givinostat -0.046 | barasertib 0.088 | [4] 0.088 | [5] 0.133 | [6] -0.045 | [7] -0.036 | [8] -0.094 | rosiglitazone 0.032 | [9] 0.013 | [10] -0.048

C22orf39 (UniProt Q6P5X5)
Chain of UniProt Q6P5X5 (Q6P5X5 whole entry, looked up): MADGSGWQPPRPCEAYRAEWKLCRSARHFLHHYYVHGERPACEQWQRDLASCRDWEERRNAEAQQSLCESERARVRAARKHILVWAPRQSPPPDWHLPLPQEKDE
inactive: [1] -0.033 | [2] 0.059 | [11] -0.058 | [12] -0.008 | Nexturastat A -0.024 | [13] 0.205 | [3] 0.017 | givinostat 0.044 | barasertib -0.042 | volasertib 0.134 | [5] -0.042 | epoxomicin 0.081 | [6] -0.08 | rosiglitazone -0.119 | [9] 0.043

CCNT2 (UniProt O60583)
inactive: [1] 0.092 | [2] 0.042 | [11] -0.057 | Nexturastat A 0.348 | [13] -0.031 | [3] 0.211 | [4] 0.035 | volasertib -0.096 | [5] 0.056 | epoxomicin 0.004 | [7] -0.084 | [9] 0.023 | [10] -0.101

CLN8 (UniProt Q9UBY8)
inactive: [1] -0.018 | [2] 0.081 | [11] -0.085 | vemurafenib -0.001 | [13] -0.109 | [3] -0.132 | givinostat -0.086 | barasertib 0.051 | [4] 0.069 | volasertib 0.001 | [5] 0.077 | [6] -0.101 | [7] 0.005 | [8] 0.145 | rosiglitazone 0.327 | [9] 0.135 | [10] 0.191

CSNK1D (UniProt P48730)
inactive: [1] -0.001 | [2] 0.003 | [11] -0.033 | [12] -0.018 | Nexturastat A 0.117 | vemurafenib 0.081 | [13] -0.047 | [3] 0.015 | givinostat -0.254 | barasertib -0.032 | volasertib -0.133 | [5] 0 | epoxomicin 0.026 | [6] -0.088 | [8] -0.019 | rosiglitazone -0.062 | [9] 0.15 | [10] 0.315

CRTC3 (UniProt Q6UUV7)
Chain of UniProt Q6UUV7 (Q6UUV7 whole entry, looked up): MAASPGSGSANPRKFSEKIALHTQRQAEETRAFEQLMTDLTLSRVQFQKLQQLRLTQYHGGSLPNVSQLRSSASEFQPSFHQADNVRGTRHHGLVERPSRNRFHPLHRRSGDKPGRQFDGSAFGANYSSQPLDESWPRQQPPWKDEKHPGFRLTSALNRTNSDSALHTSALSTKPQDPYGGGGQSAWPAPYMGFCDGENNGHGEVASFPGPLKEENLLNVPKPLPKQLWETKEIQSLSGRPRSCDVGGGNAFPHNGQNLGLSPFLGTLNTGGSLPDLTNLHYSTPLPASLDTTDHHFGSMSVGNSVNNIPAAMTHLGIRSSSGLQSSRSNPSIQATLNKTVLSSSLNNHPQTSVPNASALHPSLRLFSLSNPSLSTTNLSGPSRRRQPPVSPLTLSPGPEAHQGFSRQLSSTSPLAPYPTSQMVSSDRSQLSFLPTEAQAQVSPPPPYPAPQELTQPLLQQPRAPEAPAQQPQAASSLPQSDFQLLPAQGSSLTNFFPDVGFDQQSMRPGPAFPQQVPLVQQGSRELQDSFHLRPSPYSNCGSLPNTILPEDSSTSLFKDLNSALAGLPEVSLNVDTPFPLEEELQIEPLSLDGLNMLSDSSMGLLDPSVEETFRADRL
active: [3] -0.543
inactive: [1] -0.017 | [2] 0.087 | [11] 0.033 | Nexturastat A -0.049 | vemurafenib -0.093 | [13] 0.144 | barasertib 0.035 | volasertib 0.051 | epoxomicin 0.094 | [8] -0.117 | rosiglitazone 0.148

COG2 (UniProt Q14746)
Chain of UniProt Q14746 (Q14746 whole entry, looked up): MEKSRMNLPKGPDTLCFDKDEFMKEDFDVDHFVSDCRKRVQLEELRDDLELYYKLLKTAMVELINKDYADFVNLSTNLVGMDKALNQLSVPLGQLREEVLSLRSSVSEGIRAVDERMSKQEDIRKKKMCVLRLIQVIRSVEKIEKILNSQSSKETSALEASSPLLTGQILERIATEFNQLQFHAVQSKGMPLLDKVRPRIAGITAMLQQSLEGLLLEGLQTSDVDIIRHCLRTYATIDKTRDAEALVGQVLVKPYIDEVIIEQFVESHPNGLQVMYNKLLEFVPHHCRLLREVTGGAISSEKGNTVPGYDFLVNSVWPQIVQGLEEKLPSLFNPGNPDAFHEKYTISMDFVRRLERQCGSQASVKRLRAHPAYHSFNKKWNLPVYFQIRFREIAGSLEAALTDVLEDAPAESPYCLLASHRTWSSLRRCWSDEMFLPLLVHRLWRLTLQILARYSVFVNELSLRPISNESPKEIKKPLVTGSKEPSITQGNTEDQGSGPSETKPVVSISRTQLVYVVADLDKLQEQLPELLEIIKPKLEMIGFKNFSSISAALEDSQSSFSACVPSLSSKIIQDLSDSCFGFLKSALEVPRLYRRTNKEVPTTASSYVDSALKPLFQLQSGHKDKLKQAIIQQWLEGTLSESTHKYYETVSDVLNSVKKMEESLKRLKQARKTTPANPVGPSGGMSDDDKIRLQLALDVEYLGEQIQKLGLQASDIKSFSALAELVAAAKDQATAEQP
inactive: [1] -0.064 | [2] 0 | [12] 0.096 | Nexturastat A 0.432 | [3] -0.59 | givinostat 0.048 | [4] -0.173 | [5] -0.357 | epoxomicin 0.008 | [6] 0.076 | [9] 0.302

CASP7 isoform 3 (UniProt P55210)
Chain of UniProt P55210 (P55210 whole entry, looked up): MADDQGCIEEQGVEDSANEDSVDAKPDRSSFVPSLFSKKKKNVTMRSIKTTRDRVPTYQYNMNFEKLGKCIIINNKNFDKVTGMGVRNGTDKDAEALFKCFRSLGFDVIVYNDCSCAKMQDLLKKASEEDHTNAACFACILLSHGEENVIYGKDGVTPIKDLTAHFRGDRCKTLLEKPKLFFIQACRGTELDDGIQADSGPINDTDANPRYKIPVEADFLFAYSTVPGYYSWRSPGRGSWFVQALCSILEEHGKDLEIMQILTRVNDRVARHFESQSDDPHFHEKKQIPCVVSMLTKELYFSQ
inactive: Nexturastat A 0.255 | givinostat -0.005 | barasertib -0.249 | [4] 0.014 | [5] 0.017 | epoxomicin 0.222 | [6] -0.001 | [7] -0.569 | rosiglitazone 0.259 | [9] 0.032 | [10] -0.697

CARD9 (UniProt Q9H257)
inactive: [2] -0.15 | [12] 0.052 | givinostat -0.106 | [6] -0.103

CEP128 (UniProt Q6ZU80)
inactive: [1] -0.043 | [11] 0.006 | [12] -0.188 | vemurafenib -0.1 | [13] -0.118 | [3] -0.422 | barasertib 0.098 | [4] -0.009 | volasertib -0.09 | [8] -0.11 | rosiglitazone 0.049 | [9] 0.039

CCDC187, A0A1W2PQX5
inactive: [2] -0.105 | Nexturastat A 0.003 | [5] 0.012 | epoxomicin 0.085 | [7] -0.03 | [10] -0.029

CNN1 (UniProt P51911)
inactive: [1] -0.068 | [11] -0.1 | Nexturastat A -0.029 | vemurafenib 0.056 | [13] -0.042 | [3] -0.012 | [4] -0.049 | volasertib -0.066 | [5] -0.066 | epoxomicin -0.015 | [7] -0.403 | [8] -0.007 | [10] -0.192

CDK2AP2 (UniProt O75956)
Chain of UniProt O75956 (O75956 whole entry, looked up): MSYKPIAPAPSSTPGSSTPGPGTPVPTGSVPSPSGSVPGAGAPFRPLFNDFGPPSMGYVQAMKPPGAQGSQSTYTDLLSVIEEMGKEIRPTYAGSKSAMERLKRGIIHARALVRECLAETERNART
inactive: [2] -0.14 | [12] 0.021 | Nexturastat A 0.022 | [3] -0.065 | givinostat -0.154 | barasertib -0.029 | [4] 0.078 | [5] -0.04 | epoxomicin 0.137 | [6] 0.074 | rosiglitazone -0.002

CSNK1A1 isoform 3 (UniProt P48729)
inactive: [11] -0.08 | [13] 0.227 | [3] -0.035 | barasertib -0.089 | volasertib -0.224 | rosiglitazone -0.005

C5orf30 (UniProt Q96GV9)
inactive: [11] -0.126 | Nexturastat A -0.186 | [13] 0.103 | volasertib 0.001 | epoxomicin 0.165

CRMP1 isoform 2 (UniProt Q14194)
inactive: [1] 0.089 | vemurafenib -0.026 | givinostat -0.19 | barasertib 0.035 | [5] 0.2 | [6] -0.303 | [7] -0.198 | [8] -0.072 | rosiglitazone 0.047 | [9] -0.25 | [10] 0.038

CASK (UniProt O14936)
inactive: [12] -0.091 | givinostat -0.06 | [6] -0.086 | [9] 0.014

CFAP47 (UniProt Q6ZTR5)
inactive: [11] -0.159 | Nexturastat A -0.041 | vemurafenib -0.11 | [13] -0.106 | barasertib -0.035 | [4] 0.063 | volasertib 0.065 | epoxomicin -0.006 | [8] -0.248 | rosiglitazone 0.108 | [9] 0.23

CCNL1 (UniProt Q9UK58)
Chain of UniProt Q9UK58 (Q9UK58 whole entry, looked up): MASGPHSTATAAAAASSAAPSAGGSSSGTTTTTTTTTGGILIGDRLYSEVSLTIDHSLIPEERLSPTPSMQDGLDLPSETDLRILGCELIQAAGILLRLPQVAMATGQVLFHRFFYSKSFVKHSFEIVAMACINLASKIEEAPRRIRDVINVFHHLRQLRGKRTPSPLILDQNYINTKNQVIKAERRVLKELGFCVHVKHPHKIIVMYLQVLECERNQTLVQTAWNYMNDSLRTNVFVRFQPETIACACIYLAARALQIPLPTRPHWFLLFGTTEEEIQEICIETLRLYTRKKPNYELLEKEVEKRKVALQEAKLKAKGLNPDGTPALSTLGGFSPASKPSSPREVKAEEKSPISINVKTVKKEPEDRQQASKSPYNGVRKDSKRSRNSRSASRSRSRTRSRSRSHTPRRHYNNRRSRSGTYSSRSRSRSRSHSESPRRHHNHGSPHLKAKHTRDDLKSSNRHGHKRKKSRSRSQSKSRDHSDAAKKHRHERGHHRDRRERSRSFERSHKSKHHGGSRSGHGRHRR
inactive: [3] -0.317 | givinostat 0.156 | [6] -0.078

CA1 (UniProt E5RIF9)
inactive: Nexturastat A -0.413 | vemurafenib -0.383 | barasertib -0.004 | epoxomicin 0.132 | [8] -0.037 | rosiglitazone -0.083 | [9] -0.056

CLINT1 (UniProt Q14677)
inactive: [12] -0.007 | Nexturastat A 0.259 | vemurafenib 0.051 | [3] -0.017 | barasertib 0.017 | [4] -0.022 | [5] 0.021 | epoxomicin -0.035 | [8] -0.075 | rosiglitazone 0.003 | [9] -0.218

CKS2 (UniProt P33552)
active: [10] 0.594
inactive: [11] -0.031 | [13] 0.039 | [3] -0.077 | barasertib 0.045 | [4] 0.01 | volasertib -0.044 | [5] 0.029 | [7] -0.23 | rosiglitazone 0.028 | [9] 0.023

CNRIP1 (UniProt Q96F85)
Chain of UniProt Q96F85 (Q96F85 whole entry, looked up): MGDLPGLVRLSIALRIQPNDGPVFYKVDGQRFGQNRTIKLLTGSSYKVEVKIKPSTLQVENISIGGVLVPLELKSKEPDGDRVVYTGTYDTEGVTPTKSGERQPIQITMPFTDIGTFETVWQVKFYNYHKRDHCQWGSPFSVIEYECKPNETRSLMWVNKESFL
inactive: [2] 0.073 | [11] 0.023 | Nexturastat A -0.206 | [13] -0.075 | [3] -0.087 | givinostat 0.106 | volasertib 0.306 | [5] -0.269 | epoxomicin -0.043 | [6] -0.136

CLPTM1L (UniProt G5E9Z2)
inactive: [1] 0.122 | Nexturastat A -0.466 | vemurafenib 0.055 | [3] -0.035 | barasertib -0.076 | [5] -0.055 | epoxomicin 0.247 | [7] 0.116 | [8] 0.117 | rosiglitazone 0.189 | [10] 0.052

CFAP58 (UniProt Q5T655)
Chain of UniProt Q5T655 (Q5T655 whole entry, looked up): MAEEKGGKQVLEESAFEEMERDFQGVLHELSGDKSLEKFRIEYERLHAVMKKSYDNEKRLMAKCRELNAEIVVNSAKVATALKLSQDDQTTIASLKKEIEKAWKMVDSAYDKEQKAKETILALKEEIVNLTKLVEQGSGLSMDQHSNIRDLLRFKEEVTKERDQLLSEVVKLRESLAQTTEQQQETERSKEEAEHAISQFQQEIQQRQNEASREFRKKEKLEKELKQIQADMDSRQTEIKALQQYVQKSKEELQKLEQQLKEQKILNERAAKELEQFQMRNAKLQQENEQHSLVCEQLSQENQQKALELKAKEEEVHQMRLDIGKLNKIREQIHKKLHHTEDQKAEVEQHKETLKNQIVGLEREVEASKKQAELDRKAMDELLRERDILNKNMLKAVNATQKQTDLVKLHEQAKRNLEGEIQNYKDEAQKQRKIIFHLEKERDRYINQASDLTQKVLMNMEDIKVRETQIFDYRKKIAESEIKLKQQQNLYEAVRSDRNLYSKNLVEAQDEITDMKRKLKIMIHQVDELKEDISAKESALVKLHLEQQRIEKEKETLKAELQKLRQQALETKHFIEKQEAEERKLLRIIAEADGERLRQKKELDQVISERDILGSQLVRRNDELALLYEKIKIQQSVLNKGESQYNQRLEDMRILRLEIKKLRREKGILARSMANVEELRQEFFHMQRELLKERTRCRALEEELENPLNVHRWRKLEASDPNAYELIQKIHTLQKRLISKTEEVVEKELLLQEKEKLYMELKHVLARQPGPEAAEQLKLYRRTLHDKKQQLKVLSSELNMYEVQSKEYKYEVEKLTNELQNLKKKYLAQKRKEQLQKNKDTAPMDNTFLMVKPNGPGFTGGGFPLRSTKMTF
inactive: [2] 0.185 | [11] 0.07 | [13] -0.175 | [3] -0.219 | [4] -0.353 | volasertib -0.04 | [7] -0.112 | [10] -0.272

CEMIP2 (UniProt Q9UHN6)
Chain of UniProt Q9UHN6 (Q9UHN6 whole entry, looked up): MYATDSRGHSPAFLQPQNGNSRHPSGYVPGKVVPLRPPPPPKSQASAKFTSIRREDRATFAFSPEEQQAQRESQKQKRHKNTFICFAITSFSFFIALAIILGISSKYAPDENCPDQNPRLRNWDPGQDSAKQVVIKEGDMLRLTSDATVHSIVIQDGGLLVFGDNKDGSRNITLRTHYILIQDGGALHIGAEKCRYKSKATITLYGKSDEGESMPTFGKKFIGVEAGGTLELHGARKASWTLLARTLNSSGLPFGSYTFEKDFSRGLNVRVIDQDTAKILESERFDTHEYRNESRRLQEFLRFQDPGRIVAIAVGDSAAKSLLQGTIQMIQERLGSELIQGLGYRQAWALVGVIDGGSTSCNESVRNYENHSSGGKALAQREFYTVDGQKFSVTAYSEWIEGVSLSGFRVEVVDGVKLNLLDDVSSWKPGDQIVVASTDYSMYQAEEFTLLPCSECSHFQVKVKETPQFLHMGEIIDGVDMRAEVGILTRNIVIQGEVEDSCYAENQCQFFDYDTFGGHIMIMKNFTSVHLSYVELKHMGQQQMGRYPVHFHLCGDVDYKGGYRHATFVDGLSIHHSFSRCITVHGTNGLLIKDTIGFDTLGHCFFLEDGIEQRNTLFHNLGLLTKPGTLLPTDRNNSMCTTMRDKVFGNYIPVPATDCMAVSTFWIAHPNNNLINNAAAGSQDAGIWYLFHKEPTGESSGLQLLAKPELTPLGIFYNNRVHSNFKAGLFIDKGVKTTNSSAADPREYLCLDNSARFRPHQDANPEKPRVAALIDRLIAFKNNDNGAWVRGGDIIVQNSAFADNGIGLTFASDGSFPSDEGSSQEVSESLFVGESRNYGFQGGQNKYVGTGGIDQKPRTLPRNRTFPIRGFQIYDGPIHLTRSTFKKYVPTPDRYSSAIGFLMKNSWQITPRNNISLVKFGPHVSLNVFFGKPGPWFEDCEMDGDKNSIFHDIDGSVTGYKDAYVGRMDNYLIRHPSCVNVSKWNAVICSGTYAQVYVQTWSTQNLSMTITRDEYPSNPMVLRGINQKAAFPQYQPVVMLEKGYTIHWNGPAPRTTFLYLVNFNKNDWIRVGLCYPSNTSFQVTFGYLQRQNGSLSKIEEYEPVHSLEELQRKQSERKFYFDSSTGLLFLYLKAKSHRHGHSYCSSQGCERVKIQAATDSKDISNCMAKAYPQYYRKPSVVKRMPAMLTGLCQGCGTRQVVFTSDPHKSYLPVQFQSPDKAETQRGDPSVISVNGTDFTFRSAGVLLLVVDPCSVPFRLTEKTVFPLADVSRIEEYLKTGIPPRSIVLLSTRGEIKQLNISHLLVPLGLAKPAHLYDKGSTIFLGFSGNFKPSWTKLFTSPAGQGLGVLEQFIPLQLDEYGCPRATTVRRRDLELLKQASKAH
inactive: [2] 0.043 | [12] 0.033 | Nexturastat A 0.02 | vemurafenib -0.045 | [13] -0.1 | [3] -0.168 | givinostat -0.052 | barasertib -0.012 | [4] -0.209 | volasertib -0.364 | [5] -0.142 | epoxomicin 0.058 | [6] -0.184 | [7] -0.088 | [8] -0.049 | rosiglitazone 0.003 | [9] 0.032 | [10] 0.123
active: [11] 0.592

CEBPZOS (UniProt A8MTT3)
Chain of UniProt A8MTT3 (A8MTT3 whole entry, looked up): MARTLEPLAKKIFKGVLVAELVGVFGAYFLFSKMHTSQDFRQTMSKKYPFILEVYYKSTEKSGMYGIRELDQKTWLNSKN
inactive: [2] -0.015 | [11] 0.027 | [12] -0.016 | vemurafenib 0.065 | [13] 0.132 | [3] -0.069 | givinostat -0.029 | barasertib 0.059 | [4] 0.002 | volasertib -0.035 | [5] -0.038 | [6] 0.057 | [7] 0.013 | [8] -0.001 | rosiglitazone 0.101 | [9] -0.103 | [10] -0.015

CS (UniProt F8VU34)
inactive: barasertib -0.024 | [4] -0.093 | rosiglitazone 0.221

From the supplement of paper PMC10849652
